Source: PubChem BioAssay AID1851 (National Center for Advancing Translational Sciences (NCATS), 2009)
About 4,000 (25%) of roughly 16,000 compounds were called active. Not shown: some 26% with an inconclusive outcome. Calls follow the shape of the dose curve; as a rule, active = well fitted curve in the direction sought with a large enough effect; inconclusive = small, poorly fitted or top-dose-only effect, or effect the other way; inactive = no such curve, though single readings can be large or run the other way. Not all results are given here.

Each compound was assayed against Cytochrome P450 2C9 (Homo sapiens) (UniProt P11712) (assay: Cytochrome panel assay with activity outcomes). Details: recombinant CYP, pro-luciferin dealkylation, luminescence, p450-cyp2c9; series mostly up to 57.1 µM; activity, negative = inhibition: at the top concentration.
Cytochrome P450 2C9 (Homo sapiens), sequence (P11712 whole entry, looked up): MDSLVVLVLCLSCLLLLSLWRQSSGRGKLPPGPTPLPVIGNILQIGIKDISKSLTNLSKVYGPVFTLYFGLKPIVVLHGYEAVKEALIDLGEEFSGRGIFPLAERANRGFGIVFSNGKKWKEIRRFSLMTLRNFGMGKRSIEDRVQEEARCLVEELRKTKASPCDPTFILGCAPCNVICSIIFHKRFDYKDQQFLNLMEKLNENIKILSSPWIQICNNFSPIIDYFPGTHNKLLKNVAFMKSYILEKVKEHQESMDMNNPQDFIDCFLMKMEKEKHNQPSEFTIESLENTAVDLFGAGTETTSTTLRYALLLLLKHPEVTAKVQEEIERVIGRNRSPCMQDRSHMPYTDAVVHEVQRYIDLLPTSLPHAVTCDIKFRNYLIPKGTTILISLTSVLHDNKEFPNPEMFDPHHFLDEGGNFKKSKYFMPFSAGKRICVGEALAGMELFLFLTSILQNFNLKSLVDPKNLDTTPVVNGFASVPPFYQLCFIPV
% is scaled to controls: 0 for no effect and ±100 for the full control effect.

| SMILES | AC50 | activity, negative = inhibition |
| --- | --- | --- |
| Cc1cc(-c2ccc(Cl)cc2)oc(=O)c1NC(=O)c1ccccc1 |  | -24.3% (inactive) |
| C[C@@H]1C[C@H](OC(=O)[C@@H](O)c2ccccc2)CC(C)(C)N1C |  | 14.4% [at 25.6 µM] (inactive) |
| c1cn(-c2ncnc3ccc(-c4ccoc4)cc23)cn1 |  | -25.3% [at 2.29 µM] (inactive) |
| Cc1cc(C)n(Cc2ccc(NC(=O)c3ccc(COc4ccccc4Br)cc3)cc2)n1 | 1.12 µM (active) |  |
| CC(C)(C)c1ccc(-c2nnc(SCC(=O)c3ccc4c(c3)OCCO4)o2)cc1 | 3.16 µM (active) |  |
| Cc1ccccc1NC(=O)c1cnc(Nc2nc3ccccc3s2)nc1C |  | -2.78% (inactive) |
| Cc1ccc(C(=O)N/N=C/c2ccc([N+](=O)[O-])s2)cc1 |  | -24.8% (inactive) |
| c1ccn(-c2ccc(N3CCOCC3)cc2)c1 |  | -4.63% (inactive) |
| c1ccc2c(c1)C(=Nc1ccc(N=C3c4ccccc4-c4ccccc43)cc1)c1ccccc1-2 |  | -2.68% [at 11.4 µM] (inactive) |
| O=C(NCc1ccco1)c1ccc2c(=O)n(-c3ccccc3)c(=S)[nH]c2c1 |  | 9.67% (inactive) |
| COc1cccc(/C=N\NC(=O)c2cc(OCC(F)(F)F)ccc2OCC(F)(F)F)c1 |  | -8.34% (inactive) |
| N#Cc1ccc(C(=O)Nc2ccc(N3CCN(C(=O)c4ccco4)CC3)cc2)c(F)c1 |  | -19.7% (inactive) |
| NCCCCCCNS(=O)(=O)c1cccc2c(Cl)cccc12 | 3.16 µM (active) |  |
| C=CCOc1ccc(CNC(C)(C)CO)cc1OC |  | 7.21% (inactive) |
| O=C(O)C[n+]1ccccc1 |  | 6.61% [at 11.4 µM] (inactive) |
| COc1ccc(C(=O)NC(=S)NC(C)C)cc1Br |  | -42.8% (inactive) |
| CCCc1nnc(NC(=O)CCC(=O)N2CCN(c3ccccn3)CC2)s1 |  | -20.6% (inactive) |
| CCCCC(=O)Nc1ccc(C(=O)NNC(=O)CCc2ccccc2)cc1 |  | 7.05% (inactive) |
| Cc1ccccc1S(=O)(=O)Oc1ccccc1C(=O)Oc1ccccc1 | 2.24 µM (active) |  |

| SMILES | AC50 | activity, negative = inhibition |
| --- | --- | --- |
| CN1CC(c2ccccn2)C2(SC(=S)N(Cc3ccccc3)C2=O)C12C(=O)Nc1ccccc12 (stereo unspecified) | 4.47 µM (active) |  |
| COC(=O)C1=C(C)[C@@H](O)[C@@H](C)[C@H](c2c(OC)c(OC)c(C)c(OC)c2OC)O1 |  | -3.08% [at 11.4 µM] (inactive) |
| CCOC(=O)C1CCN(C(=O)C2CCN(S(=O)(=O)N3CCCC3)CC2)CC1 |  | -26.3% (inactive) |
| CN1CCN(c2ncc3nc(-c4ccc(F)cc4)c(=O)n(C4CC4)c3n2)CC1 | 12.6 µM (active) |  |
| COc1cc(NS(=O)(=O)c2ccc(N)cc2)ncn1 |  | -4.22% [at 25.6 µM] (inactive) |
| CN1CCN(c2ncc3nc(-c4ccc(Cl)cc4)c(=O)n(Cc4cccs4)c3n2)CC1 |  | -12.8% (inactive) |
| CC[N+](C)(CC)CCN1C(=O)c2ccccc2S1(=O)=O |  | -0.798% [at 11.4 µM] (inactive) |
| BrC(c1cccc2ccccc12)c1cccc2ccccc12 | 3.16 µM (active) |  |
| N#Cc1cccc(-c2nccc(NCc3cccnc3)n2)c1 |  | -11.5% [at 2.29 µM] (inactive) |
| Cc1ncc(CO)c(CO)c1O |  | 7.59% [at 25.6 µM] (inactive) |
| CC(/C=C/c1ccccc1)=N/NC(=O)CNC(=O)c1ccc2c(c1)OCO2 |  | -26% (inactive) |
| COc1ccc(S(=O)(=O)N(CCc2ccccc2)CC(=O)N2CCOCC2)cc1 |  | -22.5% (inactive) |
| CC(=O)OC[C@@H]1O[C@H](CCO/N=C(\C)CCN2CCCc3nc(C)c(C)cc32)C=C[C@@H]1OC(C)=O |  | -1.93% [at 11.4 µM] (inactive) |
| Cc1cc(C)nc(NS(=O)(=O)c2ccc(N)cc2)n1 |  | 22.1% [at 25.6 µM] (inactive) |
| O=S(=O)(c1ccccc1)c1cnc(-c2cccnc2)nc1-c1ccc(Cl)cc1Cl | 10 µM (active) |  |
| Cn1c2c(c(=O)n(C)c1=O)[C@@H]1c3c(ccc4ccccc34)OC[C@@H]1CO2 | 12.6 µM (active) |  |
| CN1CCN(c2ncnc3ccc(-c4ccccc4C#N)cc23)CC1 |  | 2.98% [at 2.29 µM] (inactive) |
| C/C(=N/NS(=O)(=O)c1ccc(C)cc1)c1cccc(NC(=O)c2cccc(Cl)c2)c1 | 3.98 µM (active) |  |
| CC(=O)Nc1ccc(NC2=Nc3ccccc3N3C2=Nc2c(c(C)nn2-c2ccccc2)C3c2ccccc2)cc1 (stereo unspecified) | 1.78 µM (active) |  |

| SMILES | AC50 | activity, negative = inhibition |
| --- | --- | --- |
| Cc1c(NC(=O)CSc2nnnn2C)c(=O)n(-c2ccccc2)n1C |  | -39% (inactive) |
| Cc1ccc2[nH]c3c(c2c1)CN(C(=O)CN1c2ccc(F)cc2CCC1C)CC3 (stereo unspecified) | 10 µM (active) |  |
| CC(C)CC(=O)Nc1sc2c(c1C#N)CC(C)(C)NC2(C)C |  | -27.1% (inactive) |
| COc1ccc2c(c1)C(=NN)c1cc(OC)ccc1-2 | 3.55 µM (active) |  |
| CCN(CC)S(=O)(=O)N1CCC(C(=O)NCc2ccc(C)cc2)CC1 |  | -7.02% (inactive) |
| Cc1noc(C)c1-c1cncnc1NC1CC1 |  | 4.67% [at 2.29 µM] (inactive) |
| CC(C)c1cccc2c([Si](C)(C)C)c3c(nc12)-c1cccc(=O)n1C3 | 2 µM (active) |  |
| Cc1ccc(C(C2C(=O)CC(C)(C)CC2=O)C2C(=O)CC(C)(C)CC2=O)s1 | 28.2 µM (active) |  |
| COCCNc1nc(-c2cccc(NS(C)(=O)=O)c2)nc2ccccc12 |  | 2.19% [at 2.29 µM] (inactive) |
| COC(=O)[C@@]1(Cc2ccccc2)[C@H]2c3cc(C(=O)N4CCCC4)n(Cc4ccc(OC)c(OC)c4)c3C[C@H]2CN1C(=O)c1ccccc1 | 1.26 µM (active) |  |
| c1ccc(Nc2ncncc2-c2ccc3c(c2)OCO3)cc1 |  | -20.1% [at 2.29 µM] (inactive) |
| c1ccc(-c2noc(-c3ccc4ccccc4c3)n2)cc1 |  | -19.2% (inactive) |
| Nc1ccccc1N=Nc1c(S(=O)(=O)O)cc2cc(S(=O)(=O)O)cc(O)c2c1O |  | -15.1% [at 11.4 µM] (inactive) |
| CN=C1N[C@H](c2ccccc2)N(c2ccccc2)S1 |  | -0.499% (inactive) |
| Cn1c(=O)c2[nH]c(CCCCC(=O)O)nc2n(C)c1=O |  | -3.07% [at 11.4 µM] (inactive) |
| CCCC(=O)N1c2ccccc2C(N(C(C)=O)c2ccccc2)CC1C (stereo unspecified) | 3.98 µM (active) |  |
| C[C@@](N)(Cc1c[nH]c2ccccc12)C(=O)O |  | -9.29% [at 11.4 µM] (inactive) |
| CCc1nc(N2CCC3(CC2)OCCO3)c2nnn(Cc3ccccc3Cl)c2n1 | 11.2 µM (active) |  |
